# From PubChem BioAssay (NCI)
# This is part of a sample that, as a whole, favours compounds with a hit. Of some 83,000 tested, about 20% had one in any assay.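 Assay: single dose, 48 h. Readout: percent growth (0 = no net growth; negative = cell death). Active: <10.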 Values without a mark were called inactive. Active and inactive are the calls of the source.
# Columns and labels:
# Assay in all cases: NCI-60 one-dose screen, 48 h (100 = growth as untreated, 0 = no growth, -100 = all killed)
# Settings in all cases: 10 µM unless noted
# [1] = tested on: SR leukemia
# [2] = tested on: RPMI-8226 leukemia
# [3] = tested on: OVCAR-8 ovarian
# [4] = tested on: OVCAR-4 ovarian
# [5] = tested on: IGROV1 ovarian
# [6] = tested on: OVCAR-3 ovarian
# [7] = tested on: HS 578T breast
# [8] = tested on: NCI/ADR-RES ovarian
# [9] = tested on: BT-549 breast
# [10] = tested on: MDA-MB-435 melanoma
# [11] = tested on: SW-620 colon
# [12] = tested on: MCF7 breast
# [13] = tested on: HCT-116 colon
# [14] = tested on: HCC-2998 colon
# [15] = tested on: KM12 colon
# [16] = tested on: SK-OV-3 ovarian
# [17] = tested on: T-47D breast
# [18] = tested on: OVCAR-5 ovarian
Structure (SMILES),growth [1],growth [2],growth [3],growth [4],growth [5],growth [6],growth [7],growth [8],growth [9],growth [10],growth [11],growth [12],growth [13],growth [14],growth [15],growth [16],growth [17],growth [18]
COc1cc(NC(=O)c2cccc(-c3cc(=O)c4c(O)c(OC)c(OC)cc4o3)c2)cc(OC)c1OC,54.4%,27%,23.1%,58.6%,70.4%,23.8%,-3.91% (active),49.4%,7% (active),65.4%,73.3%,49.4%,44.8%,66%,53.9%,–,–,–
COc1ccc(-c2nc3ccccn3c2/C=C/C(=O)c2cc(OC)c(OC)c(OC)c2)cc1,18.8%,29.8%,30.6%,56.5%,61.6%,51.2%,–,–,61.7%,38.6%,49.7%,18.8%,11.6%,61.1%,46.3%,62.8%,26.6%,–
COc1cc(/C=C/C(=O)c2cccc(-n3cc(-c4ccc(Cl)cc4)[nH]c3=O)c2)cc(OC)c1OC,-15.8% (active),-27.1% (active),29.3%,76.9%,13.1%,15.8%,–,–,86.2%,27.1%,-19.4% (active),11.9%,-45.7% (active),75.8%,46%,84.8%,–,–
Cc1ccc(S(=O)(=O)NN/C(N)=N\S(=O)(=O)c2cc(C)c(Cl)cc2SCc2ccccc2)cc1,70.4%,34.1%,109%,89.5%,–,121%,70.5%,97.1%,–,96.4%,96.6%,99.8%,94.6%,107%,97.3%,102%,87.9%,–
COc1ccc(-c2cn(-c3cccc(C(=O)/C=C/c4cc(OC)c(OC)c(OC)c4)c3)c(=O)[nH]2)cc1,-12.5% (active),-45.8% (active),12.4%,–,8.71% (active),-13.6% (active),–,–,139%,-9.22% (active),-50.7% (active),-34.5% (active),-91.9% (active),–,-62.6% (active),31.6%,-9.54% (active),–
Cc1csc(NC(=O)c2sc3nc(-c4cccs4)ccc3c2N)n1,81.5%,81.1%,97%,114%,109%,111%,99.5%,94.1%,–,108%,99.4%,71.3%,–,114%,92.9%,96.1%,–,–
O=c1cc(-c2ccc(OCc3ccccc3)cc2)oc2c(I)c(OCc3ccccc3)cc(OCc3ccccc3)c12,94.3%,108%,99.6%,100%,100%,104%,88.3%,101%,101%,102%,106%,101%,95.8%,105%,91.8%,–,104%,–
CCOC(=O)c1sc2ccc(NCc3nc[nH]c3C)cc2c1NC(=O)c1cc(OC)c(OC)c(OC)c1,10.4%,80.1%,–,74%,89.5%,94%,99.2%,91.7%,94.8%,71.7%,79.8%,62.6%,55.4%,106%,93.7%,98.1%,76.2%,96.7%
CC(=O)c1sc(-c2ccccc2)cc1N,88.4%,98.1%,–,94.2%,105%,103%,89.1%,105%,101%,94.1%,96.5%,97.7%,98.8%,99.4%,104%,89.6%,83%,100%
COc1ccc(-c2c(N)n[nH]c2-c2ccccc2O)cc1OC,53.9%,52.8%,68.3%,94.7%,94.6%,108%,91.7%,98.2%,-4.52% (active),93.4%,110%,96.5%,94.9%,107%,107%,84.1%,70%,–
CCNCCNc1cc(-c2ccc(C(=O)OC)cc2)c(C#N)c2nc3ccccc3n12,-7.47% (active),20.8%,31.5%,–,53.5%,-57% (active),59.3%,57%,68.2%,73.2%,2.26% (active),53.8%,-19.5% (active),49%,50.8%,81.7%,18.6%,–
CCCCCCCCn1cc(C2=C(c3coc4ccc(OC)cc34)C(=O)NC2=O)c2ccccc21,119%,119%,94.2%,106%,104%,107%,101%,101%,87.4%,102%,99.1%,91.8%,104%,104%,104%,–,115%,–
O=c1[nH]nc(-c2ccc(Cl)cc2)cc1Cc1ccccc1,62.5%,41.1%,83%,95.1%,40.9%,104%,103%,98.4%,–,106%,105%,92.2%,93%,113%,102%,99.1%,84.1%,–
C=C(C=O)C1CCC2(C(=O)O)CCC3(C)C(CCC4C5(C)CCC(O)C(C)(C)C5CCC43C)C12 (stereo not drawn),-2.18% (active),-12.7% (active),16.8%,34.2%,6.56% (active),-86.9% (active),–,–,17.4%,16%,-14.5% (active),6.07% (active),-92.3% (active),-85.2% (active),-87.8% (active),51%,45%,–
CCOC(=O)C1C(=O)C=C(c2cnccn2)CC1c1ccc(OC)c(OC)c1 (stereo not drawn),89.6%,90%,92.3%,109%,105%,106%,99.8%,98.2%,71.5%,106%,106%,93.1%,79.7%,99%,102%,82.2%,83.5%,–
CCOC(=O)N1CCc2c(sc3c2C(=O)N[C@H](c2ccc(OC)cc2)N3)C1,87.7%,–,89.2%,102%,107%,102%,98.7%,102%,108%,98.7%,99.6%,97.7%,93.3%,104%,102%,65.4%,79%,108%
O=C1CSC(c2ccccc2O)N1c1nnc(Cn2cnnc2)o1 (stereo not drawn),72.4%,71.1%,–,86.4%,73.9%,91.2%,88.1%,68.9%,87.7%,97.8%,105%,54.6%,88.6%,77.5%,84.3%,88.3%,71.2%,78.1%
CCCCN1CCN(c2ccc3nc(-c4ccc5nc(-c6cc(OC)c(OC)c(OC)c6)[nH]c5c4)[nH]c3c2)CC1,10.7%,55.9%,–,84.4%,94.2%,67%,45%,102%,80.2%,53.5%,60.3%,19.9%,41.1%,100%,59.3%,–,–,117%
CNCCNc1nc2ccccc2c2c(=O)c3cc(F)ccc3oc12,22.7%,47.8%,–,54.8%,49.6%,69.3%,70.6%,47.8%,69.9%,76.5%,33.6%,45.2%,27.2%,71.2%,41.8%,–,96.1%,80.4%
